Results on 89 molecules are retold here after PubChem BioAssay AID652010 (The Scripps Research Institute Molecular Screening Center, 2013).

Screen size: about 370,000 compounds; about 4,100 (1.1%) were called active.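 Rule for the calls: active = inhibition above the mean over all tested compounds plus 3 SD (cut at about 3.6% in these data); inactive = the rest.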 The list comes from a sample in which actives are over-represented; it also holds similar structures and randomly drawn compounds.

The assay can be described thus: DAX1 (NR0B1) inhibitors on StAR promoter, primary screen, cell-based, luminescence, SF-1 (NR5A1), full-length DAX-1 (AID 652010).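 Note: 0% = DAX-1 cells with DMSO and 100% = cells lacking DAX-1 with DMSO; higher inhibition means more luminescence from relief of DAX-1 repression.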 Particulars: HEK293T StAR-luciferase reporter, SF-1/DAX-1 repression relief; at 6.8 µM; active compounds read high. (A reporter such as luciferase makes a cellular process visible.)
For `C#CCN1CC(C)/C(=N/O)CC1C` (centres undefined), the inhibition (in general, the drop in the measured response relative to a control, in per cent) was 0.13% (inactive).
Next, `COc1cc(OC)c(C(=O)NNC(=O)c2ccccc2-n2cccc2)cc1OC`: 0.07% (inactive); `COc1ccc(C(=O)NCC[N+](C)(C)C)cc1`: 4.67% (active).
To `CC(C)(C)NS(=O)(=O)c1ccc(NC(=O)C2CCCO2)cc1` (centres undefined) belongs -0.07% (inactive); to `CCC1CCc2c(sc(NC(C)=O)c2C#N)C1` (centres undefined), -0.35% (inactive).
To `C=CCN1[C@@H](Cc2ccccc2)COc2cccc(N3CCSCC3)c2S1(=O)=O` belongs 0.68% (inactive).
For `C=CC1=CCN(S(=O)(=O)C(C)(C)C)[C@@H]1CCO`, the inhibition is -0.3% (inactive).
To `O=C(NC(=S)Nc1ccc(Cl)cc1Cl)C1CC1` belongs 5.23% (active).
Next, `COc1ccc2nc(SCc3ccccc3)nc(C)c2c1`: 5.06% (active); `O=C(N/N=C/c1ccsc1)c1cc(O)cc(O)c1`: -0.09% (inactive); `Cc1c(C(=O)NC2CCCCC2)oc2ccccc12`: 0.4% (inactive).
Next, `CCCC[C@H]1C2CC(OC(=O)NCc3ccccc3)C(C2)[C@H]2CCCCN21` (some centres undefined): -0.27% (inactive); `CCN(c1ccccc1)S(=O)(=O)c1ccc(OCC(=O)N2CCCC2)cc1`: 4.72% (active).
`N#Cc1c(NC(=O)c2ccc(N3CCOCC3)c([N+](=O)[O-])c2)sc2c1CCCC2`: the inhibition is 0.44% (inactive).
Regarding `Cc1ccc(-n2c(SCC(=O)Nc3cccc4ccccc34)nnc2-c2ccco2)cc1`, the inhibition is -1.09% (inactive).
Next, `Cc1cc(C#N)c(SCC(N)=O)nc1-c1ccc(F)cc1`: 0.32% (inactive).
Next, `Cc1csc(SCC(=O)Nc2sccc2C#N)n1`: 10.3% (active).
For `COc1ccc(C2CC(=O)C=C(NCC3CCCO3)C2)cc1` (centres undefined), the inhibition was -0.07% (inactive).
To `CCOc1ccc(-n2c(SCC(=O)Nc3cc(C)c(NC(=O)c4ccccc4)cc3OC)nnc2-c2cccs2)cc1` belongs -3.08% (inactive).
To `O=C(O)c1ccc2c(=O)n3c(nc2c1)/C(=C/c1ccc(OC(F)F)cc1OC(F)F)CC3` belongs 0.3% (inactive).
Turning to `CC(C)(C)C(c1nc2ccccc2[nH]1)n1c(Cc2csc3ccccc23)nc2ccccc21` (centres undefined), the inhibition was 0.83% (inactive).
For `COc1cccc(N(C)C(=O)[C@@H](C)[C@@H](O)c2ccc3ccccc3c2)c1`, the inhibition is -0.75% (inactive).
To `CN1CCN(S(=O)(=O)c2ccc(NC(=O)C3CCCO3)cc2)CC1` (centres undefined) belongs -0.58% (inactive); to `CC(=O)c1cc(C#N)c(SCC(=O)Nc2nccs2)nc1C`, 0.62% (inactive); to `CNC(=O)c1[nH]cnc1C(=O)N[C@@H](CC(C)C)C(=O)OC(C)(C)C`, -0.49% (inactive).
For `CNc1ccc([N+](=O)[O-])cc1C(=O)O`, the inhibition was 0.42% (inactive).
Next, `Cc1[nH]nc(-c2ccc(OCc3cnn(-c4ccccc4)c3)cc2O)c1Oc1ccc(Cl)cc1`: -0.45% (inactive); `Brc1ccc2nc(N3CCCC3)sc2c1`: 7.95% (active).
To `N/C(=N\OC(=O)Cc1ccc([N+](=O)[O-])cc1)c1ccccn1` belongs 0.83% (inactive).
Next, `Cc1sc2ncnc(N3CCC(C(=O)NNC(=O)c4ccc(F)cc4)CC3)c2c1C`: -3.62% (inactive).
With `CC[C@]1(O)C[C@@H]2CN(CCc3c([nH]c4ccccc34)[C@@](C(=O)OC)(c3cc4c(cc3OC)N(C)[C@H]3[C@@](O)(C(=O)OC)[C@H](OC(C)=O)[C@]5(CC)C=CCN6CC[C@]43[C@@H]65)C2)C1`, the inhibition is 9.42% (active).
To `Cc1ccc(Nc2c(F)c(F)c(F)c(F)c2C(=O)O)c(C)c1` belongs 0.38% (inactive); to `CN(C)c1ccc(NC(=O)NC2CCCCN(Cc3ccc(Cl)cc3)C2=O)cc1` (centres undefined), -1.13% (inactive); to `CC(=O)OC12CCCN(C1)/C(=C/c1ccncc1)C2` (centres undefined), 0.29% (inactive).
To `CCOC(=O)c1cn[nH]c1NC(=S)Nc1ccccc1` belongs 4.39% (active); to `O=C(c1cccc(C(F)(F)F)c1)N1CC[C@H]2[C@H](CCCN2Cc2cc(F)cc(F)c2)C1`, 0.13% (inactive); to `C=CCN=C1NC(c2cccc(C(F)(F)F)c2)C(C(=O)OC)=C(C)N1C` (centres undefined), -0.18% (inactive).
To `COc1ccc(C(C)(O)c2nc(-c3cc(F)cc(F)c3)cs2)cc1` (centres undefined) belongs -0.31% (inactive); to `COC(=O)c1cc(NC(=O)c2cc(C(C)(C)C)nn2Cc2cccc(C)c2)ccc1N1CCOCC1`, -0.35% (inactive); to `Fc1ccc2cnc(-c3ccccc3)cc2c1`, 9.42% (active).
Regarding `CC(C)(C)c1ccc(CSc2nnc(-c3cccs3)o2)cc1`, the inhibition is -0.57% (inactive).
To `CC1CCN(C(=O)c2ccc3c(=O)n4c(nc3c2)CCCCC4)CC1` belongs -0.43% (inactive); to `N#Cc1ccc(-c2nc3cc(C#N)c(C#N)cc3nc2-c2ccccc2)cc1C#N`, -0.36% (inactive).
Take `O=[N+]([O-])c1ccc2c(c1)C(O)n1nc(-c3ccccc3)nc1S2` (centres undefined): the inhibition was -0.33% (inactive).
With `CC1CCCN(c2cccc3c2S(=O)(=O)N(Cc2ccc(F)cc2)[C@@H](C)[C@H](c2ccccc2)O3)C1` (some centres undefined), the inhibition is 1.64% (inactive).
Take `C=CCN1[C@H](CC(C)C)COc2cccc(N3CCCC3)c2S1(=O)=O`: the inhibition is -1.88% (inactive).
Next, `O=C(NCc1cccs1)C1CCN(S(=O)(=O)c2ccccc2[N+](=O)[O-])CC1`: 0.71% (inactive); `COC(=O)C1CN(Cc2cn(Cc3ccc(F)cc3)nn2)CCS(=O)(=O)N1Cc1ccc(Cl)cc1` (centres undefined): -0.95% (inactive); `O=S1(=O)c2c(NCc3ccco3)cccc2Oc2ccccc2CN1Cc1cn(Cc2cccc(C(F)(F)F)c2)nn1`: -0.91% (inactive).
Next, `COc1ccc(NC2=CC(=S)NC(C)(C)C2)cc1`: -0.32% (inactive); `O=C(NCCc1ccccc1)c1c[nH]c2ccc(F)cc2c1=O`: -0.4% (inactive).
Next, `O=C(NCCc1ccccc1)c1ccc(NC2=NC3CS(=O)(=O)CC3S2)cc1` (centres undefined): -0.02% (inactive).
In the case of `CCc1ccc(NC(=O)N2CCc3ccccc3C2)cc1`, the inhibition is 6% (active).
To `CC(C)c1nc2cc(C(=O)NC(C)c3cnn(C)c3)ccc2o1` (centres undefined) belongs -0.03% (inactive); to `Cc1ccc(S(=O)(=O)N2CCN(C(=O)COC(=O)CNC(=O)c3ccc(C(C)(C)C)cc3)CC2)c(C)c1`, -0.26% (inactive).
Next, `CN(C)CCN(C(=O)C1=COCCO1)c1nc2ccc(Cl)cc2s1`: 4.61% (active); `O=C(COc1ccc(Br)cc1F)NCC1(N2CCCCC2)CCCCC1`: 0.06% (inactive); `O=C(Nc1ccc(N2CCOCC2)c(Cl)c1)c1ccc(S(=O)(=O)N2CCOCC2)cc1`: -0.43% (inactive).
To `CCOC(=O)N1CCN(C(=O)C[C@H]2C[C@@]3(C(=O)OC)C(=C[C@H](C4CCCC4)O[C@@H]3C)N(Cc3ccccc3)C2=O)CC1` belongs -0.29% (inactive); to `CCOC(=O)CNC(=O)CSc1ncccc1-c1nc2ccccc2[nH]1`, 0.2% (inactive).
Consider `CN(C(=O)c1cc2c(=O)n3ccccc3nc2s1)C1CCCCC1`, for which the inhibition was 8.94% (active).
Next, `O=C(Nc1ccccc1)Nc1nc2ccccc2s1`: 9.89% (active); `COC(=O)[C@H](C(C)C)N1CCc2nnn(Cc3ccc(C)cc3)c2-c2ccccc2S1(=O)=O`: -0.28% (inactive).
Take `Cc1ccccc1CN1CCCCC(NC(=O)Nc2ccccc2F)C1=O` (centres undefined): the inhibition is -2.67% (inactive).
For `CCCCNC(=O)C[C@H]1C(=O)N(Cc2ccc(OC)cc2)C2=CCCC[C@@]21C(=O)OCC`, the inhibition is -0.74% (inactive).
To `O=C(Cn1cnc([N+](=O)[O-])n1)NCCc1ccccc1` belongs -0.33% (inactive); to `Cc1cc(N)n2nc(-c3ccc(C(C)(C)C)cc3)cc2n1`, 5.95% (active).
Next, `COc1ccc(-n2c(SCC(=O)Nc3ccc4c(c3)OCCO4)nnc2-c2ccc(Cl)cc2)cc1`: 0.07% (inactive); `O=C(NCc1cccs1)c1ccc2c(c1)ncn2C1CCCC1`: 0.35% (inactive); `COc1ccc(C(=O)CSc2nnc(NC(=O)C3CC(=O)N(c4cccc(OC)c4)C3)s2)cc1` (centres undefined): -0.22% (inactive).
To `c1csc(-c2nnc(SCc3nc4ccccc4[nH]3)o2)c1` belongs -0.62% (inactive); to `O=C(CSCc1ccccc1)N1CCc2ccccc21`, 3.64% (active).
`CN(C)[C@H]1CCN(c2cccc3c2S(=O)(=O)N2CC[C@H](C2)O3)C1`: the inhibition was 0.33% (inactive).
As to `Cc1cc(C)c(C)c(S(=O)(=O)N2CCN(C(=O)c3ccc4c(=O)n5c(nc4c3)CCC5)CC2)c1C`, the inhibition was 5.04% (active).
Take `COC(=O)c1ccccc1Oc1c(F)c(F)nc(N2CCOCC2)c1F`: the inhibition was 0.02% (inactive).
To `Cc1cc(Br)cn2c(Cc3ccccc3C(F)(F)F)c(-c3ccc(C#N)cc3)nc12` belongs -0.14% (inactive).
`COC(=O)[C@]12C[C@H](CC(=O)NCCc3ccccc3OC)C(=O)N(Cc3ccco3)C1=C[C@H](C(C)C)O[C@@H]2C1CC1`: the inhibition is -0.45% (inactive).
Next, `COCCNC(=S)c1ccc(OC)cc1`: 0.05% (inactive).
In the case of `COc1ccc(C=C(C#N)C#N)c(CSc2ccccn2)c1`, the inhibition was -0.31% (inactive).
`O=C(NC1CCc2ccccc21)C12CN(Cc3ccccc3)CC1C(c1cccc([N+](=O)[O-])c1)=NO2` (centres undefined): the inhibition was -0.99% (inactive).
As for `Cc1nnc(SC(C)C(=O)Nc2ccc(S(=O)(=O)NC3CCCCC3)cc2)s1` (centres undefined), the inhibition was 0.57% (inactive).
Next, `O=C(O)C1C2C=CC(O2)C1C(=O)Nc1ccccn1` (centres undefined): 0.46% (inactive).
For `O=C(CCCCCn1c(=O)[nH]c2ccccc2c1=O)NCCc1c[nH]c2ccccc12`, the inhibition is -0.81% (inactive).
To `COc1ccc(C(=O)CSc2nnc(-c3cnccn3)n2-c2ccc(C)cc2)cc1` belongs 0.38% (inactive); to `O=C(NNC(=S)NC1CCCCC1)c1ccccc1Cl`, 2.28% (inactive); to `CCOc1ccc(-c2nnc(-c3ccco3)o2)cc1`, 6.66% (active).
Next, `O=CN1CCN(C(=O)c2ccc(Br)o2)CC1`: -0.07% (inactive); `CNC(=S)N1N=C(c2ccccc2)CC1c1ccc(Br)cc1` (centres undefined): -0.46% (inactive); `C#CCN([C@H](C(=O)OC)C(C)CC)S(=O)(=O)c1ccccc1Br` (some centres undefined): -0.34% (inactive).
